D2 ag-1: D2 dopamine receptor (human) agonism; P14416; HEK293 T-REx D2 cells, calcium flux agonist mode; activation, % at 2 µM; 340,000 compounds, 0.53% hits;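 active = activation over 3 SD above normal in the single-dose calcium agonist read, cut at about 30% in these data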
Target sequence (P14416 whole entry, looked up): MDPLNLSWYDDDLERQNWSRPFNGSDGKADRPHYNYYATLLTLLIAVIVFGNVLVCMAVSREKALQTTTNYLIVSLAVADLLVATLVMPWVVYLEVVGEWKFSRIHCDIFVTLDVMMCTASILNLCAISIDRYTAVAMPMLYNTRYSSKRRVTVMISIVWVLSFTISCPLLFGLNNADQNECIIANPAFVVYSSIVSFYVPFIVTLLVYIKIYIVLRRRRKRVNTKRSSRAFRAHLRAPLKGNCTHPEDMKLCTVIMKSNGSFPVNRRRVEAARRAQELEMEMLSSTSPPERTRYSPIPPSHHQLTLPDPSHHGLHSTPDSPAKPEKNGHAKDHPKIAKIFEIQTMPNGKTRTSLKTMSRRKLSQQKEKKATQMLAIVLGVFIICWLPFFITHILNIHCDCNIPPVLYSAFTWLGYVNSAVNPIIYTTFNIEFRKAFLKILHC
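In this primary screen, compounds producing a positive calcium signal within 180 s of addition to tetracycline-induced, force-coupled HEK293 Trex D2 cells are flagged; cells are dye-loaded with a no-wash calcium kit beforehand.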
D2 antagonist: D2 dopamine receptor (human) antagonism. P14416. 340,000 compounds, 2% hits. inhibition, % at 10 µM. HEK293 TREx D2 cells, calcium flux, dopamine EC80. AID 485344; in the data active = inhibition above about 30%; inactive = below that, where a call was filed
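Tetracycline-induced HEK293 T-REx cells expressing D2 force-coupled to calcium signalling were dye-loaded, exposed to compound for 180 s, then challenged with an EC80 of dopamine; calcium flux was followed kinetically for a further 180 s.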
D2 PAM-1: positive allosteric modulators of human D2 dopamine receptor | P14416 | DiscoveRx D2 beta-arrestin cells, luminescence, 90 min; 100% = 57 uM dopamine signal | potentiation, % (no concentration beside the values) | 360,000 compounds, 0.23% hits | AID 624464; in the data active = potentiation above about 50%
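PathHunter D2 cells, attached overnight at 37 deg C, received compound in DMSO plus dopamine at EC20 (50 nM final) for 90 min at 37 deg C. Beta-arrestin recruitment was read as luminescence after 1 h with detection reagent at ambient temperature.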
D2 PAM-2: D2 dopamine receptor (human) potentiation | potentiation, % at 10 µM | P14416 | AID 485347 | 340,000 compounds, 0.34% hits | HEK293 T-REx D2, calcium flux, EC20 dopamine potentiation;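 active = potentiation over 3 SD above the plate norm, cut at about 30% in these data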
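Cells plated with tetracycline inducer and held overnight at 30 C; calcium dye loaded 30–90 min at room temperature; baseline taken, compound added and read 180 s; EC20 dopamine then added and read 180 s.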
D2 ag-2: agonists of human D2 dopamine receptor (beta-arrestin); 360,000 compounds, 0.084% hits; AID 624465; activation, % (no concentration beside the values); DiscoveRx PathHunter D2 beta-arrestin, luminescence, 90 min; 100% = 57 uM dopamine signal; P14416; in the data active = activation above about 40%
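Agonist mode: compounds alone added to overnight-plated D2 PathHunter cells for 90 min at 37 C, with 57 uM final dopamine (EC100) defining full response. Beta-arrestin recruitment detected by chemiluminescent reagent, read after 1 h at ambient temperature.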
Of the large screens only hits and unclear results are named; the others gave an inactive call. Compounds with a hit are over-represented: about 2.4% of the library has one in this group of screens.

Cc1ccc(N(C(=O)c2sc(C)nc2C)C(C(=O)NCc2ccco2)c2ccccc2)cc1 (stereo unspecified)	D2 antagonist 43.6
CC(C)c1ccc(CNCCSc2nnnn2-c2ccccc2)cc1	none (no result: D2 antagonist, D2 PAM-1, D2 ag-2)
O=C(NC1CC(=O)N(c2ccc(Cl)cc2)C1)C(=O)c1c[nH]c2ccccc12 (stereo unspecified)	none (no result: D2 antagonist, D2 PAM-1, D2 ag-2)
CN(Cc1ccccc1)c1ncnc2c1nnn2C	none (no result: D2 antagonist, D2 PAM-1, D2 ag-2)
CC(C)[C@H](CO)Nc1nc(Nc2ccc(Cl)c(C(=O)O)c2)c2ncn(C(C)C)c2n1	D2 antagonist 38.8
Cc1ccc(S(=O)(=O)NCC(c2ccc(N(C)C)cc2)N2CCc3ccccc32)cc1C (stereo unspecified)	none (no result: D2 antagonist, D2 PAM-1, D2 ag-2)
O=C(Nc1ccc(OC(F)(F)F)cc1)C1CC(=O)N(Cc2ccco2)C1 (stereo unspecified)	D2 antagonist 47.3
Cc1ccc(-n2ncc(C(=O)N3CCN(C4CCCCC4)CC3)c2C2CCN(C(=O)OC(C)(C)C)CC2)cc1C	none (no result: D2 antagonist, D2 PAM-1, D2 ag-2)
CCc1nn(C(CC)C(=O)NCCCc2ccccc2)c(=O)c2cc3occc3n12 (stereo unspecified)	none
C=CCN(CC=C)C(=S)Nc1cc(Cl)ccc1OC	D2 ag-2 42
COc1ccccc1OCc1ccc(C(=O)NN)o1	D2 antagonist 76
CC(=O)NCc1nc2cccnc2n1Cc1ccccc1	none (no result: D2 antagonist, D2 PAM-1, D2 ag-2)
O=C(CSc1nnc(-c2ccco2)n1CC1CCCO1)N1CCCCC1 (stereo unspecified)	none
COC(=O)c1ccsc1NC(=O)CSc1nnnn1-c1ccccc1SC	D2 PAM-2 37
O=C(COc1cc2oc(=O)c3c(c2cc1Cl)CCC3)Nc1ccc(CN2CCOCC2)cc1	D2 PAM-2 30.4
COc1ccc(Cl)cc1NC(=O)CN(C)C(=O)CCNC(=O)c1ccccc1OC	D2 antagonist 31
C=CCn1c(C)cc(C(=O)CSc2nnc(-c3cccc(S(=O)(=O)N(CC)CC)c3)o2)c1C	D2 PAM-2 39
CC(=O)c1cccc(NC(=O)CC(c2ccc(C)cc2)N2Cc3ccccc3C2=O)c1 (stereo unspecified)	none (no result: D2 antagonist, D2 PAM-1, D2 ag-2)
CSc1nsc(SCC(=O)Nc2ccc(C(C)=O)cc2)n1	none
CCc1ccc(C(C)NC(=S)NC2CCCCC2)cc1 (stereo unspecified)	D2 antagonist 48
COc1ccc(N2CC(C(=O)Nc3nc4ccc(OC)cc4s3)CC2=O)cc1 (stereo unspecified)	none
O=C(Nc1cccc2c1CCCC2)c1cc([N+](=O)[O-])cc([N+](=O)[O-])c1	D2 PAM-1 62
COc1ccc(C(=O)/C=C/Nc2ccc(S(=O)(=O)Nc3cc(OC)nc(OC)n3)cc2)c(OC)c1	D2 antagonist 31.0
Cc1nn(C)c(C(=O)NNC(=S)NCc2ccco2)c1Cl	D2 PAM-2 33.6
O=C(COc1ccc(Br)cc1)Nc1ccc2c(c1)C(=O)NC2=O	D2 antagonist 33
Cc1ccc(C2=NN(CC(=O)NCCc3ccc(Cl)cc3)C(=O)CC2)cc1	none (no result: D2 antagonist, D2 PAM-1, D2 PAM-2, D2 ag-2)
C/C(=N\O)c1cc(Cl)cc(Cl)c1O	none
Cc1sc2ncn(CC(=O)N(C)c3cccc(C(F)(F)F)c3)c(=O)c2c1S(=O)(=O)N1CCN(c2ncccn2)CC1	none (no result: D2 antagonist, D2 PAM-1, D2 ag-2)
CCCn1c(=O)n(-c2cc(Cl)c(OC)cc2OC)c(=O)c2c3c(sc21)CN(C(C)=O)CC3	none (no result: D2 antagonist, D2 PAM-1, D2 ag-2)
Cc1cccc(-n2nc([N+](=O)[O-])c(=NCc3cccnc3)n2O)c1	D2 PAM-1 68, D2 ag-2 inconclusive
Cc1c(OCc2nn[nH]n2)ccc2c(-c3ccccc3)cc(=O)oc12	none
COc1ccccc1CCNC(=O)C(=O)NCC1OCCN1S(=O)(=O)c1ccc(Cl)cc1 (stereo unspecified)	D2 antagonist 36
C/C(=N\NC(N)=O)c1cc(Cl)cc(Cl)c1O	D2 antagonist 53.6
N#CC1=C(N)Oc2cc(O)c(Cl)cc2C1c1cccnc1 (stereo unspecified)	none
Cc1ccc(NC(=O)CSc2nc3ccccc3nc2Cc2ccccc2)c(C)c1	none (no result: D2 antagonist, D2 PAM-1, D2 ag-2)
COc1ccc(CN2CCC(C(=O)c3cccc(Cl)c3)CC2)cc1	none (no result: D2 ag-1, D2 antagonist)

High-throughput results: PubChem BioAssay, National Center for Advancing Translational Sciences (NCATS)
